Measured values published in PubChem BioAssay (NCATS).
Where “and” joins values, the source holds several entries; their conditions need not be identical. Identical values can stand only once. Results filed as inconclusive are left out. Where a call stands in place of a potency, no number is given. A number with no mark means an inactive call. Calls of active or inactive are those of the source. Calls follow the shape of the dose curve; as a rule, active = well fitted inhibition curve with a large enough effect; inconclusive = small, poorly fitted or top-dose-only effect; inactive = flat fitted curve, though single readings scatter.

Assays:
[1] = qHTS profiling for inhibitors of Plasmodium falciparum proliferation (AID 504749); also: nearly all actives have a fitted effect of over 60% in size; settings: P. falciparum in erythrocytes, SYBR Green DNA, 72 h
Outline: (§1)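 Each compound contacts P. falciparum-infected red blood cells for 72 h at 37 C; lysis buffer (Tris, EDTA, saponin, Triton X, SYBR Green I) is added and fluorescence measured next morning; values normalized to controls.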

3D7 = assay: as above; settings: P. falciparum in erythrocytes, SYBR Green DNA, 72 h; series mostly up to 28.7 µM
Outline: as §1

AA1029 = assay: as above; settings: P. falciparum in erythrocytes, SYBR Green DNA, 72 h; series mostly up to 28.7 µM
Outline: as §1

AS120 = assay: as above; settings: P. falciparum in erythrocytes, SYBR Green DNA, 72 h; series mostly up to 28.7 µM
Outline: as §1

ATS189 = assay: as above; settings: P. falciparum in erythrocytes, SYBR Green DNA, 72 h; series mostly up to 28.7 µM
Outline: as §1

ATS95 = assay: as above; settings: P. falciparum in erythrocytes, SYBR Green DNA, 72 h; series mostly up to 28.7 µM
Outline: as §1

C2A = assay: as above; settings: P. falciparum in erythrocytes, SYBR Green DNA, 72 h; series mostly up to 28.7 µM
Outline: as §1

7G8 = assay: as above; settings: P. falciparum in erythrocytes, SYBR Green DNA, 72 h; series mostly up to 28.7 µM
Outline: as §1

[2] = at 28.7 µM (top of the series), parasite line A
[3] = at 28.7 µM (top of the series), parasite line B
[4] = at 12.8 µM (top of the series), parasite line A
[5] = at 12.8 µM (top of the series), parasite line B
Potency is read from the fitted curve at half-maximal effect.

Structure (SMILES)	activity, negative = inhibition [1, 2]	activity, negative = inhibition [1, 3]	Potency (3D7)	Potency (AA1029)	Potency (AS120)	Potency (ATS189)	Potency (ATS95)	Potency (C2A)	Potency (7G8)	Potency ([1]; parasite line A)	Potency ([1]; parasite line B)	activity, negative = inhibition [1, 4]	activity, negative = inhibition [1, 5]
COP(=O)(OC)OC=C(Cl)Cl	5.3%	13.3%	inactive	inactive	inactive	inactive	inactive	inactive	–	–	–	–	–
CNC(=O)NC(O)C(Cl)(Cl)Cl (stereo not given)	0.151%	3.59%	inactive	inactive	inactive	inactive	inactive	inactive	inactive	–	–	–	–
CN1C[C@@H](NS(=O)(=O)N(C)C)C[C@@H]2c3cccc4c3c(cn4C)C[C@H]21	-15.7%	-6.34%	inactive	–	inactive	inactive	inactive	inactive	inactive	–	–	–	–
CCNc1nc(Cl)nc(NCC)n1	3.24%	–	inactive	inactive	inactive	inactive	inactive	inactive	inactive	–	–	–	–
Oc1ccc2[nH]cc(CCCCN3CC=C(c4ccccc4)CC3)c2c1	–	–	–	–	–	–	–	–	3.98 µM (active)	–	–	–	–
CCN(CC)CCOC(=O)C(C)(c1ccccc1)c1ccccc1	-27.7%	–	inactive	4.47 µM (active)	–	–	–	inactive	5.01 µM (active)	–	–	–	–
O=C(NC(=O)c1c(F)cccc1F)Nc1cc(Cl)c(OC(F)(F)C(F)C(F)(F)F)cc1Cl (stereo not given)	–	–	–	–	8.91 µM (active)	–	–	–	–	–	–	–	–
CCC1(c2ccccc2)CCC(=O)NC1=O (stereo not given)	14.1%	13.3%	inactive	inactive	inactive	inactive	inactive	inactive	–	–	–	–	–
CC[n+]1c(-c2ccccc2)c2cc(N)ccc2c2ccc(N)cc21	–	–	158 nM (active) and 251 nM (active)	112 nM (active) and 355 nM (active)	100 nM (active) and 282 nM (active)	141 nM (active) and 708 nM (active)	126 nM (active) and 355 nM (active)	251 nM (active) and 355 nM (active)	39.8 nM (active) and 70.8 nM (active)	158 nM (active) and 447 nM (active)	112 nM (active) and 316 nM (active)	–	–
CCC1(CC)C(=O)NC(=O)NC1=O	-0.0726%	11.2%	inactive	inactive	inactive	inactive	inactive	inactive	–	–	–	–	–
Cc1c(Cl)c(=O)oc2cc(OP(=O)(OCCCl)OCCCl)ccc12	–	–	–	11.2 µM (active)	11.2 µM (active)	11.2 µM (active)	7.94 µM (active)	10 µM (active)	12.6 µM (active)	8.91 µM (active)	–	–	–
CNC(=O)Oc1cccc2ccccc12	-7.78%	-8.17%	inactive	inactive	inactive	inactive	inactive	inactive	–	–	–	–	–
Clc1ccc(CO/N=C(\Cn2ccnc2)c2ccc(Cl)cc2Cl)c(Cl)c1	–	–	2.82 µM (active)	5.01 µM (active)	2.24 µM (active)	3.98 µM (active)	6.31 µM (active)	10 µM (active)	1.12 µM (active)	3.55 µM (active)	2.82 µM (active)	–	–
CC(Cc1ccccc1)NCc1ccccc1Cl (stereo not given)	-0.799%	-0.104%	inactive	–	–	–	–	inactive	11.2 µM (active)	–	–	–	–
CN1C(=O)[C@@H](NC(=O)c2cc3ccccc3[nH]2)N=C(c2ccccc2)c2ccccc21	–	–	–	–	–	–	–	–	11.2 µM (active)	–	–	–	–
Oc1c(Br)cc(Br)cc1Br	0.526%	-0.833%	inactive	inactive	inactive	inactive	inactive	inactive	inactive	–	–	–	–
ClC1=C(Cl)C2(Cl)C(CBr)CC1(Cl)C2(Cl)Cl (stereo not given)	-10.4%	-10.5%	–	inactive	inactive	inactive	inactive	inactive	–	–	–	–	–
C[C@]12Cc3nonc3C[C@@H]1CC[C@@H]1[C@@H]2CC[C@@]2(C)[C@H]1CC[C@]2(C)O	–	-29.5%	inactive	inactive	inactive	inactive	inactive	inactive	–	–	–	–	–
COP(=O)(OC)C(O)C(Cl)(Cl)Cl (stereo not given)	–	2.48%	inactive	inactive	–	inactive	inactive	inactive	inactive	–	–	–	–
O=C1NCN(c2ccccc2)C12CCN(CCCOc1ccc(F)cc1)CC2	–	-11.5%	inactive	–	–	–	–	–	11.2 µM (active)	–	–	–	–

Structure (SMILES)	activity, negative = inhibition [1, 2]	activity, negative = inhibition [1, 3]	Potency (3D7)	Potency (AA1029)	Potency (AS120)	Potency (ATS189)	Potency (ATS95)	Potency (C2A)	Potency (7G8)	Potency ([1]; parasite line A)	Potency ([1]; parasite line B)	activity, negative = inhibition [1, 4]	activity, negative = inhibition [1, 5]
CCCCCCCCCCCC[N+](C)(C)CCOc1ccccc1	–	–	5.01 µM (active)	5.01 µM (active)	5.01 µM (active)	8.91 µM (active)	–	7.08 µM (active)	3.98 µM (active)	3.55 µM (active)	5.01 µM (active)	–	–
COc1ccc(CN2CCNCC2)c(OC)c1OC	–	–	inactive	inactive	inactive	inactive	inactive	inactive	inactive	–	–	8.69%	4.48%
Cc1ncc2n1-c1ccc(Cl)cc1C(c1ccccc1F)=NC2	7.97%	-15.6%	inactive	inactive	inactive	inactive	inactive	inactive	inactive	–	–	–	–
OC(c1ccccc1)(c1ccccc1)C1CCNCC1	–	–	inactive	inactive	inactive	inactive	inactive	inactive	–	–	–	1.93%	13.2%
N#Cc1nn(-c2c(Cl)cc(C(F)(F)F)cc2Cl)c(N)c1S(=O)C(F)(F)F (stereo not given)	–	–	8.91 µM (active)	8.91 µM (active)	–	–	12.6 µM (active)	8.91 µM (active)	3.55 µM (active)	5.01 µM (active)	8.91 µM (active)	–	–
CC(C)[N+](C)(CCC(C(N)=O)(c1ccccc1)c1ccccc1)C(C)C	–	–	inactive	inactive	inactive	inactive	inactive	inactive	–	–	–	-4.63%	4.79%
CC[C@]1(O)CC[C@H]2[C@@H]3CCC4=CCCC[C@@H]4[C@H]3CC[C@@]21C	–	–	inactive	–	–	–	–	0.891 µM (active)	7.94 µM (active)	–	–	–	–
CN(C)C(=S)SSC(=S)N(C)C	–	–	1.58 µM (active)	2.24 µM (active)	3.55 µM (active)	4.47 µM (active)	3.16 µM (active)	3.16 µM (active)	1.12 µM (active)	2.51 µM (active)	3.16 µM (active)	–	–
C[C@]12CC[C@H]3[C@@H](CC=C4C[C@@H](O)CC[C@@]43C)[C@@H]1CC[C@@H]2O	1.98%	6.49%	inactive	inactive	inactive	inactive	inactive	inactive	inactive	–	–	–	–
Nc1ccc(N)cc1	–	–	8.91 µM (active)	–	–	–	–	–	–	–	–	–	–
COCC(=O)N(c1c(C)cccc1C)C(C)C(=O)OC (stereo not given)	–	–	inactive	inactive	–	–	–	inactive	inactive	–	–	–	–
NC(=O)OCCCc1ccccc1	-9.09%	10.5%	inactive	inactive	inactive	inactive	inactive	inactive	inactive	–	–	–	–
OC(O)C(Cl)(Cl)Cl	9.58%	19.3%	inactive	inactive	inactive	inactive	inactive	inactive	–	–	–	–	–
CN1CCc2cc(Cl)c(O)cc2[C@H]2c3ccccc3CC[C@@H]21	–	-29.7%	–	–	–	–	–	inactive	11.2 µM (active)	–	–	–	–
C#C[C@]1(O)CC[C@H]2[C@@H]3CCC4=CC(=O)CCC4=C3C=C[C@@]21CC	–	–	7.94 µM (active)	–	–	–	10 µM (active)	–	11.2 µM (active)	–	6.31 µM (active)	–	–
CC(C)(C)OC(=O)c1ncn2c1[C@@H]1CCCN1C(=O)c1c(Br)cccc1-2	0.318%	11.2%	inactive	inactive	inactive	inactive	inactive	inactive	–	–	–	–	–
CN1C(=O)CN=C(c2ccccc2)c2cc([N+](=O)[O-])ccc21	1.56%	-3.67%	inactive	inactive	inactive	inactive	inactive	inactive	inactive	–	–	–	–
C=CCOC(Cn1ccnc1)c1ccc(Cl)cc1Cl (stereo not given)	–	–	11.2 µM (active)	8.91 µM (active)	5.01 µM (active)	10 µM (active)	8.91 µM (active)	–	2 µM (active)	–	10 µM (active)	–	–
Cc1ccc(N=CN(C)C=Nc2ccc(C)cc2C)c(C)c1	5.73%	9.78%	inactive	inactive	inactive	inactive	inactive	inactive	inactive	–	–	–	–
